Nine compounds from PubChem BioAssay (EPA / NIEHS) can be followed below.

What is called AC50 is the concentration at which the activity in the assay is half-maximal.

“And” between values parts separate entries of the source, which are not always exact repeats. Equal entries are not always repeated. A structure can be active in one record and inactive in another. The source made the active and inactive calls. The calls were made as follows: active = hit-call score of the fitted dose curve at least 0.9, where 1 is the maximum; inactive = score below 0.9.

Experiment [1] is described as follows: CCTE_Mundy_HCI_Cortical_Synap_Neur_Matur_NeuriteSpotCountPerNeuriteLength: CCTE's Synaptogenesis and Neurite Maturation Assay in rat cortical cells for Neurite Spot Count per Neurite Length, Mundy Lab (AID 2284210). Put shortly: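 Synaptophysin spots per unit neurite length, measured by automated imaging of MAP2/synaptophysin/Hoechst-stained neurons. Cultures from rat cortex received chemical at DIV 7 with media change through DIV 12; glial growth arrested by AraC at DIV 5; DMSO baseline.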

Experiment [2] is described as follows: CCTE_Mundy_HCI_Cortical_Synap_Neur_Matur_BPCount: CCTE's Synaptogenesis and Neurite Maturation Assay in rat cortical cells for Branch Point Count, Mundy Lab (AID 2284211). Here is the method:
CCTE_Mundy_HCI_Cortical_Synap&Neurite_Matur is a multiplexed, cell-based-readout assay that uses rat primary cortical cells with measurements taken at 288.33 hours after chemical dosing in a microplate: 96-well plate.CCTE_Mundy_HCI_Cortical_Synap_Neur_Matur_BPCount is one of eight components of the CCTE_Mundy_HCI_Cortical_Synap&Neurite_Matur assay. It measures synaptogenesis and neurite maturation related to number of branch points using High Content Imaging of fluorescently labelled markers.[…] Using a type of morphology reporter, loss -of-signal activity can be used to understand developmental effects.
Cells are plated onto 96 well plates and allowed 2 hr for attachment to the substrate. At days in vitro (DIV) 5, Cytosine Arabinoside (AraC) is added to arrest glial cell growth. Chemicals are dosed and a media change is performed at DIV 7 of differentiation and is continued through DIV 12 when the experiment is terminated. Cells are fixed with […] and Hoechst Dye. Cells are stained using Millipore Mouse anti-MAP2MAB3418 (1:800) and Millipore Rabbit anti-Synaptophysinsc-1750 (1:250) primary antibodies and Alexa Fluor-488 goat anti-mouse and AlexaFluor-546 goat anti-rabbit secondary antibodies to label neuronal cell nuclei, synapses and neurites. A Cellomics ArrayScan VTi HCS Reader is used for automated image acquisition and analysis of neurite outgrowth.

A short description of experiment [3]: CCTE_Mundy_HCI_Cortical_NOG_NeuriteCount: CCTE's Neurite Outgrowth Assay in rat cortical cells for Neurite Count, Mundy Lab (AID 2284212).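 Also: cells fixed about two days after chemical exposure began.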 Put shortly:
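Rat cortical primary cells; compound added 2 h post-plating, 1/10 dilution of working solution. Anti-betaIII-tubulin/AF488 ICC; ArrayScan neurite count vs DMSO.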

The nature of experiment [4]: CCTE_Mundy_HCI_Cortical_NOG_NeuriteLength: CCTE's Neurite Outgrowth Assay in rat cortical cells for Neurite Length, Mundy Lab (AID 2284213).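 As to AC50: neurites imaged about 48 to 50 h after chemical exposure began.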 Put shortly:
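First, rat primary cortical cells were plated and, 2 h later, given test chemical as a 1/10 dilution. Finally, βIII-tubulin immunostaining enabled automated imaging of neurite length.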

The nature of experiment [5]: CCTE_Mundy_HCI_Cortical_Synap_Neur_Matur_NeuriteLength: CCTE's Synaptogenesis and Neurite Maturation Assay in rat cortical cells for Neurite Length, Mundy Lab (AID 2284214). Put shortly: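 Read-out: high-content imaging of MAP2-labelled neurites, with synaptophysin and Hoechst co-stain, in rat cortical cultures fixed at DIV 12. Activity fitted in positive direction relative to DMSO baseline.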

Experiment [6] can be described thus: CCTE_Mundy_HCI_Cortical_Synap_Neur_Matur_NeuriteSpotCountPerNeuron: CCTE's Synaptogenesis and Neurite Maturation Assay in rat cortical cells for Neurite Spot Count per Neuron Count, Mundy Lab (AID 2284215). Put shortly: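 Rat primary cortical cells received AraC at DIV 5, then chemicals with a media change at DIV 7, and were fixed at DIV 12. Synaptophysin puncta on MAP2-stained neurites per neuron were counted by high-content imaging, fitted relative to DMSO.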

Experiment [7] can be described thus: IUF_NPC1b_proliferation_BrdU_72hr: Leibniz Research Institute for Environmental Medicine (IUF) 72-hour Neural Progenitor Cell Bromodeoxyuridine (BrdU) Proliferation Assay (NPC1b) (AID 2284207). Put shortly:
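Human fetal cortex-derived (GW 16-19) neural progenitor spheres, 0.25-0.35 mm, one per well in EGF/FGF proliferation medium, exposed to compound for 72 h at 37C, pH 7.2-7.6. BrdU incorporation over the final 16 h read by luminescence ELISA, relative to DMSO.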

Experiment [8] in a line: IUF_NPC1a_proliferation_area_72hr: Leibniz Research Institute for Environmental Medicine (IUF) 72-hour Neural Progenitor Cell Proliferation Area Assay (NPC1a) (AID 2284208). Put shortly: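 Read-out: increase in sphere area over 72 h by automated phase-contrast imaging, fitted in positive direction versus DMSO baseline. One hNPC sphere (0.25-0.35 mm) per well in EGF/FGF medium; growth-factor withdrawal served as positive control.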

Experiment [9] in a line: IUF_NPC1_viability_72hr: Viability Assessment at 72 hours in the Leibniz Research Institute for Environmental Medicine (IUF) Neural Progenitor Cell Proliferation Assay (NPC1) (AID 2284209). Put shortly: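 Alamar blue fluorescence (RFU) after 72 h exposure, normalized to DMSO baseline. hNPC spheres from GW 16-19 fetal cortex, single sphere per well in growth-factor medium; no compound renewal.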

Experiment [10] is described as follows: TAMU_PeakParms_SingleDonor1434_Chronotropy: Texas A&M University (TAMU) 1.5-hr Human Induced Pluripotent Stem Cell (iPSC)-derived Cardiomyocytes Calcium (Ca+2) Flux Assay for Cardiotoxicity: Chronotropy (changes in peak frequency) (AID 2284217). The following applies: actives raise or lower the signal. Put shortly:
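Beat rate, as mean Ca2+-flux peak frequency, was read from donor 1434 iPSC cardiomyocytes 90 min after exposure to 0.2–100 uM test chemical (0.5% DMSO). Wells that stopped beating were excluded; EC05 from bidirectional DMSO-referenced fitting.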

For the compound `COc1ccc(O)c(C(C)(C)C)c1`, the compound was called inactive in [1], in [2], in experiment [3], in experiment [4], in experiment [5] and in experiment [6].

Consider `O=S(=O)(O)C(F)(F)C(F)(F)C(F)(F)C(F)(F)C(F)(F)C(F)(F)F`, for which the outcome in [7], in experiment [8], in experiment [9], in [1], in experiment [2] and in [3] was inactive. Moreover, the outcome in experiment [4], in experiment [5] and in experiment [6] was inactive.

In the case of `ClC1=C(Cl)[C@]2(Cl)[C@@H]3[C@@H]4C[C@@H]([C@H]5O[C@@H]45)[C@@H]3[C@@]1(Cl)C2(Cl)Cl`, the AC50 in experiment [1] is 25.5 µM (active); in [4], 8.83 µM (active); in experiment [5], 12.8 µM (active); in experiment [6] it was 13 µM (active); in experiment [10], 4.73 µM (active).

Take `CO/C=C(/C(=O)OC)c1ccccc1COc1cccc(C(F)(F)F)n1`: the call in experiment [7] was inactive. Further, the AC50 in experiment [8] is 12.6 µM (active); in [9] it was 25.3 µM (active); in experiment [1] it was 1.09 µM (active); in experiment [2], 1.16 µM (active); in [3], 1.55 µM (active); in [4] it was 1.43 µM (active). The AC50 in [5] is 0.731 µM (active); in [6], 0.688 µM (active).

On to `O=S(=O)(O)C(F)(F)C(F)(F)C(F)(F)C(F)(F)F`, for which the compound was called inactive in experiment [7], in experiment [8], in experiment [9], in [1], in experiment [2] and in experiment [3]. Moreover, the outcome in experiment [4], in [5] and in experiment [6] was inactive.

Consider `ClC1=C(Cl)[C@]2(Cl)[C@@H]3[C@@H](Cl)[C@H]4O[C@H]4[C@@H]3C1(Cl)C2(Cl)Cl`, for which, in experiment [1], the compound was classed as inactive. Besides, the AC50 in experiment [2] was 3.36 µM (active); in [3] it was 16.6 µM (active); in [4] it was 16 µM (active); in experiment [5], 4.05 µM (active); in experiment [6], 8.58 µM (active).

For the compound `C=CC(N)=O`, the call in [7], in experiment [8], in experiment [9], in experiment [1], in experiment [2] and in experiment [3] was inactive. Moreover, the outcome in [4], in [5], in experiment [6] and in experiment [10] was inactive.

For the compound `CCOP(=S)(OCC)SCSC(C)(C)C`, the outcome in experiment [7], in experiment [8], in [9] and in experiment [1] was inactive. In addition, the AC50 in [1] was 23 µM (active); in [2] it was 80.7 µM (active) and 23.2 µM (active); in experiment [4], 91 µM (active) and 79.2 µM (active); in [5], 81.5 µM (active) and 17.5 µM (active); in experiment [6], 81 µM (active) and 22.9 µM (active).

As to `c1cc2ccc3cccc4ccc(c1)c2c34`, the AC50 in [10] was 50 µM (active).
